Data as given in PubChem BioAssay (NCI).
Compounds without any hit were thinned out: in the full panel of roughly 83,000, 20% have a hit.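 Values shown are percent growth following 48 h exposure of cells in 96-well plates to a single concentration of compound; below 10 was considered active.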 Activity calls are given as the source filed them.

Tests used:
Assay in all cases: NCI-60 one-dose screen, 48 h (100 = growth as untreated, 0 = no growth, -100 = all killed)
Details in all cases: 10 µM unless noted
[1] = system: SR leukemia
[2] = system: RPMI-8226 leukemia
[3] = system: OVCAR-8 ovarian
[4] = system: OVCAR-5 ovarian
[5] = system: OVCAR-4 ovarian
[6] = system: SK-OV-3 ovarian
[7] = system: IGROV1 ovarian
[8] = system: OVCAR-3 ovarian
[9] = system: HS 578T breast
[10] = system: NCI/ADR-RES ovarian

Measured: growth

CSC1=Nc2c(c(C)c(-c3ccccc3)n2CCCCl)C2=NC(=O)CN12
inactive: [1] 12.8% | [2] 50.5% | [3] 88.4% | [4] 86.2% | [5] 75.5% | [6] 87.5% | [7] 47.9% | [8] 85.2% | [9] 84.6% | [10] 58%

Oc1ccccc1/C=N/N=C\c1ccccc1Cl
inactive: [1] 82.4% | [2] 102% | [3] 95.2% | [4] 115% | [5] 93.4% | [6] 96% | [7] 70.3% | [8] 84.1% | [9] 105% | [10] 95.2%

CC[C@H](Nc1ncnc2nc[nH]c12)c1nc2cccc(NCc3ccc(C(=O)NO)o3)c2c(=O)n1-c1ccccc1
inactive: [1] 76.2% | [2] 94.9% | [3] 99.2% | [4] 98.3% | [5] 97.3% | [6] 110% | [7] 106% | [8] 97.6% | [9] 84.7% | [10] 101%

COc1cccc2c1nc1cccc(OC)c1[n+]2[O-]
inactive: [2] 51.1% | [3] 41.7% | [4] 23.3% | [5] 69.7% | [6] 29% | [8] 101% | [9] 80% | [10] 37.4%
active: [1] -0.211% | [7] -73.4%

CCCCCCCCCC[N+](C)(C)N
inactive: [1] 72.7% | [2] 78.1% | [3] 88.1% | [4] 101% | [5] 99.1% | [6] 99.4% | [7] 83.8% | [8] 100% | [9] 91.9% | [10] 112%

Cc1ccccc1-n1c(C)nc2cc(NC(=O)c3ccc(Cl)cc3)ccc2c1=O
inactive: [1] 73.7% | [2] 44.6% | [3] 84% | [4] 75.9% | [5] 30.1% | [6] 83.2% | [7] 78.6% | [8] 58.9% | [9] 82.1% | [10] 82.4%

COC(=O)C(C)[C@H]1CC[C@@H]2[C@]1(C)CC=C1[C@]23C=C[C@]2(C[C@@H](OC(C)=O)CC[C@]12C)C(C(=O)OC)C3C(=O)OC (stereo not given in full)
inactive: [1] 55.8% | [2] 60.8% | [3] 95.7% | [4] 109% | [5] 85.7% | [6] 111% | [7] 98.2% | [8] 86.4% | [9] 102% | [10] 94.3%

CC(C)(C)c1cc(C[P+](c2ccc(Cl)cc2)(c2ccc(Cl)cc2)c2ccc(Cl)cc2)cc(C(C)(C)C)c1O
inactive: [1] 39.5% | [2] 10.9% | [3] 85.8% | [4] 105% | [5] 79.2% | [6] 88.9% | [7] 52.1% | [8] 90.3% | [9] 105% | [10] 97.2%

CC(C)OC(=O)c1ccc2n1CCCc1cnc(Nc3ccccc3)nc1-2
inactive: [1] 35.4% | [2] 58.4% | [3] 82.4% | [4] 93.8% | [5] 61.4% | [6] 97% | [7] 83.7% | [8] 84.7% | [9] 99% | [10] 69.7%

O=[N+]([O-])c1ccc(-c2ncc(-c3ccc(O)cc3O)[nH]2)cc1
inactive: [2] 74.1% | [3] 101% | [4] 125% | [5] 104% | [6] 116% | [7] 97.6% | [8] 105% | [9] 70.9% | [10] 115%
active: [1] -28.9%

Nc1ncn([C@@H]2O[C@H](CO)[C@@H](O)C2(F)F)c(=O)n1
inactive: [1] 15% | [2] 39.2% | [3] 49.8% | [4] 87% | [5] 94.9% | [6] 71.1% | [7] 56.8% | [8] 70.6% | [9] 90.4% | [10] 42.1%

COc1cc2c(c3c1c(=O)c1cccc(F)c1n3C)C=CC(C)(C)O2
inactive: [1] 48.8% | [2] 64.7% | [3] 85.2% | [4] 101% | [5] 101% | [6] 110% | [7] 75.4% | [8] 117% | [9] 101% | [10] 83.9%

CC(=O)c1nn(-c2ccc(C)cc2)cc1C(=O)c1cc2c(ccc3ccccc32)oc1=O
inactive: [1] 84% | [2] 93.5% | [3] 101% | [4] 102% | [5] 87.3% | [6] 80.4% | [7] 88% | [8] 98.4% | [9] 96.7% | [10] 101%
